FUS suppressor = rescues growth of FUS-expressing yeast | S. cerevisiae FUS-expressing, growth rescue, OD600, 24 h | Potency, µM (series often up to 76.6 µM), usual class: activators | 0.24% of 390,000 active | AID 1347120; further: nearly all actives have a fitted effect of over 55% in size
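Restored growth of FUS-toxic S. cerevisiae, read as 600 nm absorbance after 24 h at 30C in galactose medium (starting OD 0.005). Controls CP55940 and DMSO.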
Abeta rescue = restores growth of yeast expressing A-beta42 peptide; yeast expressing A-beta42, growth rescue, OD600, 48 h; response scale: 0% DMSO, 100% iron-clioquinol control; 0.063% of 410,000 active; Potency, µM (doses to about 46.1 µM), hits mostly activators; further: nearly all actives have a fitted effect of over 55% in size
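Growth rescue measured by 600 nm absorbance after 48 h yeast culture at 30 C with compound. Values normalized between DMSO and an equimolar ferric chloride plus clioquinol control.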
aSyn yeast inh = rescues yeast growth from alpha-synuclein toxicity; Yeast expressing alpha-synuclein, growth rescue, BacTiter-Glo, 24 h; 0.14% of 370,000 active; AID 652106; Potency, µM (top dose mostly 46.1 µM), most hits filed as activators; further: nearly all actives have a fitted effect of over 65% in size
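Readout is rescue of growth in alpha-synuclein-expressing yeast, so inhibitors of toxicity appear as activators. Growth after 24 hr at 30 deg C in galactose medium is quantified by luminescence.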
TDP43 rescue = inhibitors of TDP-43 toxicity in yeast | TDP-43 expressing yeast growth rescue, BacTiter-Glo, 24 h | Potency, µM (doses to about 46.1 µM), usual class: activators | 1.8% of 410,000 active | AID 652104; further: nearly all actives have a fitted effect of over 50% in size
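Readout is BacTiter-Glo luminescence of cell growth, so inhibitors register as activators. TDP-43-expressing yeast at OD600=0.02 in galactose medium, after raffinose pregrowth to mid-log, were incubated with compound for 24 hr at 30 deg C.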
Large screens that a line does not name were inactive; ! = not confirmed by another sample. In the library only some 2.1% were active in any assay of this set; here they are far more common. The call rests on the fitted dose curve; in most records, active means well fitted curve in the direction sought with a large enough effect; inconclusive means small, poorly fitted or top-dose-only effect, or another doubt; inactive means no such curve, though single readings can be large; an effect the other way counts as inactive or inconclusive.

O=c1[nH]c2cc3c(cc2cc1C(c1nnnn1Cc1ccccc1)N1CCN2CCCC2C1)OCCO3 (stereo not drawn)	FUS suppressor 18µM
CCSc1cc(C)nc2ncnn12	none
CC(=O)c1ccc(N2CCN(C(=O)Nc3ccc(C(C)C)cc3)CC2)cc1	TDP43 rescue 18µM!
Cc1cc(N2CCN(c3ccccc3)CC2)nc(-c2ccccc2O)n1	TDP43 rescue 18µM
CSc1nc(Cl)cc(Nc2ccccc2N)n1	TDP43 rescue 10µM
C=CCn1c(COc2ccccc2)nc2ccccc21	Abeta rescue 20µM
CC(C)COc1ccc(-c2nnc(-c3ccco3)o2)cc1	TDP43 rescue 10µM
Cc1nc(CS(=O)(=O)c2ccccc2)cc(Sc2ccc(Cl)cc2)n1	TDP43 rescue inconclusive
O=C(Cn1ncc2c(=O)oc3ccccc3c21)NCc1ccccc1Cl	none (no result: aSyn yeast inh)
O=C(c1c[nH]c(C(=O)C(Cl)(Cl)Cl)c1)c1ccc(F)cc1Cl	TDP43 rescue 8.91µM
Cc1cc(NC(=O)n2ncc3c(C)cccc32)ccc1Br	none (no result: aSyn yeast inh)
COc1cc(C(=O)NCC2CCCO2)cc(Br)c1OCc1ccccc1 (stereo not drawn)	TDP43 rescue 14µM
COc1ccccc1CNC(=O)COCc1cc(-c2ccc3c(c2)OCO3)on1	FUS suppressor inconclusive, TDP43 rescue 22µM (no result: aSyn yeast inh)
Cc1ccc(-c2cc(-c3ccccc3Cl)[nH]n2)c(O)c1	none
COc1ccc(CNC(=O)C(=O)NCC(c2ccco2)S(=O)(=O)c2ccc(Cl)cc2)cc1 (stereo not drawn)	none (no result: aSyn yeast inh)
Cc1ccc(C2=CCN(C)C(=O)N2c2ccccc2)cc1	none (no result: Abeta rescue, aSyn yeast inh, TDP43 rescue)
COC(=O)N1C(=O)[C@](c2ccc(OC)cc2)(C(C)C)N1C(=O)OC	TDP43 rescue 17.8µM
NC(=S)N/N=C\c1c2ccccc2cc2ccccc12	Abeta rescue inconclusive, aSyn yeast inh inconclusive, TDP43 rescue 20µM
COc1ccc(C(=O)Nc2cccc(N(C)S(C)(=O)=O)c2)cc1OC	none
CC(C)C(=O)N1CCN(c2ccc([N+](=O)[O-])cc2Cl)CC1	TDP43 rescue inconclusive (no result: FUS suppressor)
COc1cccc2cc(/C(=N/O)c3ccccc3)oc12	TDP43 rescue 11µM
CC1(Cc2cccc(C(F)(F)F)c2)C(=O)Nc2c(Cl)cccc21 (stereo not drawn)	aSyn yeast inh 22µM
O=C(CSc1nnc2ccc3ccccc3n12)Nc1ccccc1Cl	TDP43 rescue 18µM (no result: aSyn yeast inh)
CCc1cc(-c2nc(N)ncc2-c2csc(C)n2)c(O)cc1OC	none
COc1ccccc1NC(=O)CSC1=Nc2ccccc2C2=NC(Cc3ccccc3)C(=O)N12 (stereo not drawn)	FUS suppressor inconclusive (no result: aSyn yeast inh)
O=[N+]([O-])c1ccc(O/N=[N+](\[O-])N2CCN(c3ccccc3)CC2)c([N+](=O)[O-])c1	none (no result: FUS suppressor, Abeta rescue, TDP43 rescue)
CCN(CC)C(=O)c1sc2c(c1C)c(=O)n(CCc1ccccc1)c(=O)n2Cc1ccc(C)cc1	FUS suppressor inconclusive, TDP43 rescue inconclusive (no result: aSyn yeast inh)
Nc1cc2nsnc2cc1Br	TDP43 rescue 12.6µM (no result: FUS suppressor)
Cc1ccc(OCC(=O)Nc2ccc(F)cc2)c([N+](=O)[O-])n1	none
C[C@H](NC(=O)c1nc[nH]c1C(=O)N[C@@H](Cc1ccccc1)C(=O)OC(C)(C)C)c1ccccc1	FUS suppressor inconclusive
CCN(CC)S(=O)(=O)c1ccc(C(=O)OCn2nnc3ccccc3c2=O)cc1	aSyn yeast inh 3.2µM
CCOC(=O)C1CCN(S(=O)(=O)c2ccc(OC)c(OC)c2)CC1	none
Cc1c(NS(=O)(=O)c2ccccc2)cc(C(C)C)c(O)c1S(=O)(=O)c1ccc(Cl)cc1	none (no result: aSyn yeast inh)
CCOC(=O)c1ccc(NC(=O)Cn2cc(C(=O)c3ccc(Cl)cc3)c(=O)c3ccc(C)nc32)cc1	none (no result: aSyn yeast inh)
Cc1ccc(Sc2nnc(-c3ccccc3)cc2C#N)cc1	none
COc1ccc(NC(=O)C2Cc3c(-c4cccc(C(C)=O)c4)ccnc3O2)cc1 (stereo not drawn)	TDP43 rescue 22µM
Cc1ccc(-n2nnnc2-c2cnoc2-c2cccc(F)c2)cc1	TDP43 rescue 14µM
COCCNC(=S)N/N=C/c1c2ccccc2cc2ccccc12	Abeta rescue inconclusive, TDP43 rescue inconclusive
O=C(Nc1ccc(F)cc1F)C1CCCN1S(=O)(=O)c1cccnc1 (stereo not drawn)	none (no result: Abeta rescue, aSyn yeast inh, TDP43 rescue)
O=C1CC(c2cc(Br)ccc2F)c2cc3c(cc2N1)CCC3 (stereo not drawn)	aSyn yeast inh 4.5µM
O=C(Nc1ccccc1)N1CCCN(c2ccc(C(F)(F)F)cc2[N+](=O)[O-])CC1	TDP43 rescue 18µM
CCOC(=O)Cn1c(=N)n(Cc2ccc(C(C)(C)C)cc2)c2ccccc21	FUS suppressor inconclusive, TDP43 rescue inconclusive (no result: aSyn yeast inh)
COc1cc2ccccc2cc1C(=O)N1CCN(c2nc3c(F)cccc3s2)CC1	TDP43 rescue 11µM (no result: aSyn yeast inh)
CC(=O)N1CCc2c(sc3c2c(=O)n(Cc2ccccc2)c(=O)n3Cc2cc(C)ccc2C)C1	none (no result: aSyn yeast inh)
O=C1CC(Sc2nnc(-c3ccccc3O)o2)C(=O)N1c1ccccc1 (stereo not drawn)	FUS suppressor inconclusive, aSyn yeast inh inconclusive, TDP43 rescue inconclusive
Cc1cccc(C)c1-n1nnnc1C1c2ccccc2C(=O)N1CCC(C)C (stereo not drawn)	none
CCCCCS(=O)(=O)c1oc(-c2cccs2)nc1S(=O)(=O)c1ccc(C)cc1	none (no result: aSyn yeast inh)
C#CCOCCOCCOCCNc1nc(N2CCN(C(=O)CCCCCCCCCCNC(=O)[C@H]([C@@H](C)CC)n3cc(CCCCCN)nn3)CC2)nc(N2CCN(C(=O)CCCCCCCCCCNC(=O)[C@H](CO)n3cc(CCCCCN)nn3)CC2)n1	FUS suppressor 14µM
COc1cccc(-c2nc(NCc3cccnc3)c3ccccc3n2)c1O	none
O=C1c2ccccc2-c2cc(Br)ccc2NC1O (stereo not drawn)	aSyn yeast inh 22.4µM, TDP43 rescue inconclusive
CC(=O)c1cccc(-c2ccnc3c2CC(C(=O)Nc2ccc(Cl)c(C(F)(F)F)c2)O3)c1 (stereo not drawn)	TDP43 rescue 16µM
CCn1cc(C(=O)N2CCN(c3cccc(C)c3)C(C)C2)c(=O)c2cc(S(=O)(=O)N3CCOCC3)ccc21 (stereo not drawn)	none (no result: aSyn yeast inh)
CCCCSc1ccc2nc(-c3ccc(C#N)cc3)cn2c1	TDP43 rescue 11µM
O=C(CC(=O)Nc1ccccc1F)Nc1ccc2nc3n(c(=O)c2c1)CCCCC3	none (no result: aSyn yeast inh)
Cc1ccc(-c2ccc(CCC(=O)O)n2NC(N)=S)cc1	none
CC(C)(C)OC(=O)/C=C/[C@@H](CCCCl)Sc1ccc(C(C)(C)C)cc1	none (no result: Abeta rescue, aSyn yeast inh, TDP43 rescue)
Cc1cc(C)n(-c2ncccc2[N+](=O)[O-])n1	none
CCCOc1ccc(F)cc1-c1cc(C(=O)Nc2cc(OC)ccc2OC)[nH]n1	none
O=C(CSc1c2c(nc3cc(Cl)ccc13)CCCC2)N1CCN(c2ccccc2F)CC1	TDP43 rescue 35.5µM (no result: aSyn yeast inh)
COc1ccc2c(c1)[nH]c1c(Cl)ncnc12	aSyn yeast inh inconclusive, TDP43 rescue 11µM
Cc1ccc2[nH]c3c(Cl)ncnc3c2c1	none
COc1cccc(CNc2nc3cc(-c4ccccc4C)sc3c(=O)n2C)c1	FUS suppressor inconclusive, aSyn yeast inh inconclusive, TDP43 rescue 18µM
Cc1ccc(N2C(=O)CSC23C(=O)N(CC(=O)Nc2ccccc2F)c2ccccc23)cc1C (stereo not drawn)	none
NC(=NCCCCCCN=C(N)/N=C(\N)Nc1ccc(Cl)cc1)/N=C(\N)Nc1ccc(Cl)cc1	TDP43 rescue 25µM!
CCn1c2ccccc2c2cc(/C(C)=N/O)ccc21	aSyn yeast inh inconclusive, TDP43 rescue 35µM (no result: FUS suppressor)
CC(=O)c1cccc(NC(=O)c2nc(-c3ccccc3)n(-c3ccccc3)n2)c1	none (no result: aSyn yeast inh)

Screening data: PubChem BioAssay, National Center for Advancing Translational Sciences (NCATS)
